These results are taken from PubChem BioAssay AID1004 (SRMLSC, 2008).

Values without a mark were called inactive.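 How the source made its calls: active means viability at 10 µM of 29.74% or lower, 3 SD below the compound median; inactive means the rest.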

What is called viability is a read-out of living cells in per cent, often relative to untreated cells.

This experiment in a line: viability of HCT116 lacking mutant beta-catenin – cell-based, DP diverse set, validation, pilot screen (AID 1004). Conditions: HCT116 (mutant beta-catenin deleted) viability, CellTiter-Glo, 60 h; at 10 µM; active compounds read low. For orientation: ATP-based viability assays read luminescence as a measure of living cells.
In the case of `Cn1cnc2c(NCc3ccccc3)nc(NCCO)nc21`, the viability is 103%.
Turning to `CN1CCN(C2Cc3ccccc3Sc3ccc(S)cc32)CC1` (stereo not given), the viability was 79.5%.
Take `[O][C@H]1[C@@H](O)[C@@H](CO)O[C@@H](O[C@@H]2[C@@H]3OC[C@H]2O[C@H](O[C@@H]2[C@@H](O)[C@H](C[C@@H]4[C@@H]5OC[C@H]4O[CH][C@@H]5O)O[C@H](CO)[C@@H]2OS(=O)(=O)O)[C@@H]3OS(=O)(=O)O)[C@@H]1O`: the viability is 96.4%.
The same measure for `CC12CC3(O)OC(O1)C1(COC(=O)c4ccccc4)[C@@H]3CC21O[C@@H]1O[C@H](CO)[C@@H](O)[C@H](O)[C@H]1O`: 93.9%.
Consider `c1ccc2nc3ccccc3cc2c1`, for which the viability is 100%.
On to `COC(=O)CCc1c(C)[nH]c(C(=O)OCc2ccccc2)c1C`, for which the viability is 100%.
Regarding `Cc1ccc2c(c1)C(=O)C1(O)CCN(c3ccccc3)C1=N2` (stereo not given), the viability is 91%.
The same measure for `CC1COC2=C1C(=O)C(=O)c1c2ccc2c1CCCC2(C)C` (stereo not given): 32.2%; for `CCCCCCCCCCCCCCCC(=O)OCC(O)C1OC(=O)C(O)=C1O` (stereo not given): 100%; for `CC1=C(/C=C/C(C)=C/C=C/C(C)=C/C=C/C=C(C)/C=C/C=C(C)/C=C/C(=O)[C@]2(C)C[C@@H](O)CC2(C)C)C(C)(C)C[C@H](O)C1`: 95.5%.
Turning to `CCOC(=O)c1ncn2c1CN(C)C(=O)c1cc(F)ccc1-2`, the viability was 99.8%.
On to `COc1ccc2c(c1)c(CC(=O)O)c(C)n2C(=O)c1ccc(Cl)cc1`, for which the viability was 101%.
In the case of `O=C1OC2(c3ccc(O)cc3Oc3cc(O)ccc32)c2ccccc21` it was 96.5%; in that of `COc1cc(CNC(=O)CCCC/C=C/C(C)C)ccc1O`, 95.2%.
With `NCCNS(=O)(=O)c1cccc2c(Cl)cccc12`, the viability is 95.7%.
In the case of `CC(C)=CCC/C(C)=C/COc1ccc2ccc(=O)oc2c1`, the viability is 96.8%.
On to `NC(=NCc1ccccc1)NC(=O)c1nc(Cl)c(N)nc1N`, for which the viability is 88.8%.
Turning to `CC[n+]1c(-c2ccccc2)c2cc(N)ccc2c2ccc(N)cc21`, the viability is 51.3%.
The same measure for `CCOC(=O)C(C)(C)Oc1ccc(Cl)cc1`: 98.7%; for `COc1ccc2nc(S(=O)Cc3ncc(C)c(OC)c3C)[nH]c2c1` (stereo not given): 96.8%.
On to `COc1ccc2c3c1O[C@H]1C[C@@H](O)C=C[C@@]31CCN(C)C2`, for which the viability is 94%.
Turning to `CC1(C)CCC[C@@](C)([C@H]2CC[C@]3(C)[C@@H]2[C@H](O)C[C@@H]2[C@@]4(C)CC[C@H](O)C(C)(C)[C@@H]4[C@@H](O)C[C@]23C)O1`, the viability was 97.9%.
In the case of `COc1ccc(Cl)cc1C(=O)NCCc1ccc(S(=O)(=O)NC(=O)NC2CCCCC2)cc1` it was 97%; in that of `C[C@@H]1CC2C3CCC4=CC(=O)C=CC4(C)[C@@]3(F)[C@@H](O)CC2(C)[C@@]1(O)C(=O)CO` (stereo not given in full), 99.5%.
As for `O=c1[nH]cnc2ccccc12`, the viability was 98.6%.
The same measure for `CO/N=C(\C(=O)N[C@@H]1C(=O)N2C(C(=O)O)=C(COC(C)=O)CS[C@H]12)c1csc(N)n1`: 96.4%.
The same measure for `C[C@H](CS)C(=O)N1CCC[C@H]1C(=O)O`: 93.8%; for `CC(=O)N[C@H]1C(O[C@@H]2O[C@H](C[C@@H](O)[C@H]3O[C@@H](N4CCC(=O)NC4=O)[C@H](O)[C@@H]3O)[C@H](O)[C@H](O)[C@H]2NC(=O)/C=C/CCCCCCCCCCC(C)C)OC(CO)[C@@H](O)[C@@H]1O` (stereo not given in full): 55.1%; for `CC[C@@]1([C@@H]2O[C@@H]([C@H]3O[C@@](O)(CO)[C@H](C)C[C@@H]3C)C[C@@H]2C)CC[C@H]([C@]2(C)CC[C@]3(C[C@H](O)[C@@H](C)[C@@H]([C@@H](C)[C@@H](OC)C(C)C(=O)O)O3)O2)O1` (stereo not given in full): 93%.
Consider `C=C1OC(CO)(n2cnc3c(N)ncnc32)C(O)C1O` (stereo not given), for which the viability is 95.1%.
